Laboratory results reported in PubChem BioAssay.
Records with an inconclusive call do not appear. Active and inactive are the calls of the source.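 The calls were made as follows, unless noted: active = growth inhibition above 25% in both replicates, a cutoff set 3 SD above the mean; inconclusive = above 25% in only one replicate; inactive = the rest.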

Key:
[1] = OD615 S. cerevisiae growth inhibition, permissive medium, pilot counter-assay, permissive growth control for S. cerevisiae lifespan shortening project (AID 705); conditions: OD615, 24 h, at 10 µM, stronger effect = higher value
[2] = Restrictive medium S. cerevisiae growth inhibition, OD615, pilot screen of yeast lifespan reduction project, restrictive growth control (AID 706;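 active = growth inhibition above a set limit, 3 SD over mean compound inhibition, in both replicates, cut at about 43% in these data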;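 also: modified DeaD lifespan yeast strain shifted to restrictive glucose medium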); conditions: OD615, 48 h, at 10 µM, stronger effect = higher value
[3] = viability gain of MRP-1-high H69AR cells under doxorubicin, pilot screen, MRP-1 activator project, CellTiter-Glo, duplicate (AID 807;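 active = viability increase at or above a cutoff of the median across tested compounds plus 3 SD, cut at about 8.5% in these data, passing the limit was not always enough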;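 also: compound pretreatment 18-22 h then 72 h combined with doxorubicin; 0% = doxorubicin alone and 100% = vehicle without doxorubicin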); conditions: H69AR viability with doxorubicin, CellTiter-Glo luminescence; at 10 µM; stronger effect = higher value
[4] = growth suppression of beta-catenin knockout HCT116, pilot screen, human colon tumor cells (AID 823;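 active = cell viability at or below a set limit in both duplicate runs, the limit being the all-compound median minus 4 SD, cut at about 23% in these data, passing the limit was not always enough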;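 also: 0% = wells killed by 20 µM Hyamine and 100% = untreated DMSO cell wells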); conditions: CellTiter-Glo, 60 h, at 10 µM, stronger effect = lower value
[5] = growth suppression of PTEN-deleted HCT116, pilot screen, cell-based, HCT116 clonal line, CellTiter-Glo (AID 824;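 active = viability at or below 27.92% in each of two runs, the all-compound median minus 4 SD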;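 also: 0% = 20 µM Hyamine control and 100% = vehicle cell control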); conditions: 60 h, at 10 µM, stronger effect = lower value
[6] = RAM signaling pathway blockade in yeast – S. cerevisiae, Pdr1DBD-CYC8 efflux-inhibited sensitized strain, primary screen (AID 1298;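 active = RAM network inhibition above 8.4% in each of two replicates, 3 SD over the compound average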;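 also: 0% = DMSO untreated cells without growth and 100% = 10 µM 1-NA-PP1 full growth; higher means more yeast growth rescued from 5-FOA killing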); conditions: S. cerevisiae cbk1-as DSE1-URA3 strain, 5-FOA growth OD615, 2 d; at 50 µM; stronger effect = higher value
[7] = HUVEC growth inhibition – cell-based, human, primary screen (AID 575;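 active = viability at or below 30% in both replicate assays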;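 also: 100% = median of untreated cell wells with 0.1% DMSO on each plate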); conditions: HUVEC proliferation, CellTiter-Glo luminescence, 72 h; at 10 µM; stronger effect = lower value
[8] = growth inhibitors of H69AR lung tumor, primary screen, human, duplicate replicates (AID 580;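 active = viability at or under a set limit in both replicates, limit being median viability minus 3 SD, cut at about 48% in these data, passing the limit was not always enough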;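 also: 100% = mean luminescence of untreated wells and 0% = no signal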); conditions: H69AR lung tumor cells viability, ATP luminescence, 72 h; at 10 µM; stronger effect = lower value
[9] = reversal of MRP1-mediated doxorubicin resistance, pilot screen, H69AR cells, doxorubicin co-treatment (AID 601;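 active = viability loss from added drug above about 55%, and viability with drug at most 40%, in both replicates, limit read from the data, passing the limit was not always enough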); conditions: CellTiter-Glo, 72 h, at 10 µM; for differential viability (reversal): stronger effect = higher value
[10] = 384-well plate pilot, post-Golgi transport modulator project, inhibition of yeast transport mutant growth (AID 636; in the data active = inhibition above about 31%); conditions: absorbance 615 nm, about 18 h, stronger effect = higher value
[11] = growth suppression of yeast trafficking mutant, preliminary HTS, modulators of trafficking downstream of Golgi apparatus project, 1536-format plate, OD 615 nm (AID 637; in the data active = inhibition above about 30%); conditions: yeast transport mutant growth, absorbance 615 nm, 18 h; stronger effect = higher value
[12] = inhibitors of the yeast RAM network, pilot screen, dse1pr::URA3 reporter, 5-FOA selection (AID 869;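 active = inhibition over a set limit, the all-compound mean plus 3 SD, in both replicate runs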;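 also: 0% = DMSO wells with no growth and 100% = 10 µM 1-NA-PP1 with full growth; RAM network block rescues cells from 5-FOA so hits raise OD615 growth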); conditions: S. cerevisiae dse1pr::URA3 5-FOA growth, OD615, 2 d; at 10 µM; stronger effect = higher value; strain carries analog-sensitive mutant Cbk1 kinase
[13] = H69AR cells + 2 uM doxorubicin, measured here: viability with 2 uM doxorubicin, stronger effect = lower value
[14] = H69AR cells, compound alone cytotoxicity

C=CCn1c(SCC(=O)c2cccs2)nc2sc(CC)cc2c1=O
inactive: growth inhibition [1] -5.62% | growth inhibition [2] 5.1% | viability increase [3] -1.39% | viability [4] 76.8% | viability [5] 83.3% | RAM network inhibition [6] 7.45%

OC(COCC1COc2ccccc2O1)CN1CCc2ccccc2C1 (centres undefined)
inactive: growth inhibition [1] -28.7% | growth inhibition [2] -12.5% | viability increase [3] -2.72% | viability [4] 86.4% | viability [5] 90.8% | RAM network inhibition [6] 1.37%

CCCCOc1ccccc1NC(=O)CC1Nc2ccccc2NC1=O (centres undefined)
inactive: growth inhibition [1] 6.14% | growth inhibition [2] 0.91% | viability increase [3] -6.18% | RAM network inhibition [6] 7.51%

Cn1c(=O)[nH]c(=O)c2c1nc(Sc1ccccc1)n2CCc1ccccc1
inactive: growth inhibition [1] -4.23% | growth inhibition [2] -5.96% | viability increase [3] -5.18% | viability [4] 91.6% | viability [5] 69.2% | RAM network inhibition [6] 7.53%

Cc1ccc(-c2cc(C(F)F)nc(NCc3cccnc3)n2)cc1
inactive: viability [7] 63.9% | viability [8] 80.3% | differential viability (reversal) ([9]; H69AR cells + 2 uM doxorubicin) -2.5% | inhibition [10] -2.63% | inhibition [11] 0.48% | growth inhibition [1] 4.57% | growth inhibition [2] -8.25% | viability [4] 51% | viability [5] 64.2% | inhibition [12] 1.65% | RAM network inhibition [6] 0.76%
80.3%: viability [9, 14]
82.8%: viability [9, 13]

Cc1cccc(-c2nc(CS(=O)CC(=O)N3CCN(C)CC3)c(C)o2)c1 (centres undefined)
inactive: growth inhibition [1] -8.17% | growth inhibition [2] -8.82% | viability increase [3] -1.78% | viability [4] 95.9% | viability [5] 99.5% | RAM network inhibition [6] 2.3%

COCCCNc1nc2c(c(=O)[nH]c(=O)n2C)n1CC(O)COc1ccccc1C (centres undefined)
inactive: growth inhibition [1] -1.92% | growth inhibition [2] -7.5% | viability increase [3] -2.64% | viability [4] 98.9% | viability [5] 101% | RAM network inhibition [6] 3.44%

COc1ccc(CCc2nc(-c3ccc(-n4cccc4)cc3)no2)cc1
inactive: growth inhibition [1] -20.1% | growth inhibition [2] -25.5% | viability increase [3] 1.78% | viability [4] 93.9% | viability [5] 91.6% | RAM network inhibition [6] 6.54%

CCOC(=O)N1CCN(C(=O)c2ccc(N3C(=O)c4ccccc4C3=O)cc2)CC1
inactive: growth inhibition [1] -3.96% | growth inhibition [2] -15.2% | viability increase [3] -2.58% | viability [4] 99% | viability [5] 93.6% | RAM network inhibition [6] 4.06%

COC(=O)c1nc2n(n1)C(c1ccc(OC)c(OC)c1)C(C(=O)OC1CCCCC1)=C(C)N2 (centres undefined)
inactive: viability [7] 88.9% | viability [8] 83.3% | differential viability (reversal) ([9]; H69AR cells + 2 uM doxorubicin) -14.8% | inhibition [10] -6.49% | inhibition [11] -4% | growth inhibition [1] -0.32% | growth inhibition [2] -3.14% | viability increase [3] -5.23% | viability [4] 97.5% | inhibition [12] 2.87% | RAM network inhibition [6] 6.75%
83.3%: viability [9, 14]
98%: viability [9, 13]

CCC(C(=O)N1CCN(c2cccc(Cl)c2)CC1)c1ccccc1 (centres undefined)
inactive: growth inhibition [1] 1.93% | growth inhibition [2] -5.71% | viability increase [3] -4.98% | viability [4] 57.7% | viability [5] 63% | RAM network inhibition [6] 8.74%

COc1ccccc1-c1nc(-c2ccc(Br)cc2)no1
inactive: growth inhibition [1] 4.16% | growth inhibition [2] -2.73% | viability increase [3] -3.88% | viability [4] 84.2% | viability [5] 94.1% | RAM network inhibition [6] 5.02%

N#Cc1nc(-c2ccc(Cl)cc2)oc1NCCc1ccccn1
96%: viability [9, 13]
104%: viability [9, 14]
inactive: viability [7] 102% | viability [8] 104% | differential viability (reversal) ([9]; H69AR cells + 2 uM doxorubicin) 7.66% | inhibition [10] 0.39% | inhibition [11] 5.4% | growth inhibition [1] 1% | growth inhibition [2] 0.83% | viability increase [3] -0.49% | viability [4] 97.3% | inhibition [12] 1.07% | RAM network inhibition [6] 7.29%

COc1ccc(-n2c(SCC(=O)Nc3ccc4c(c3)OCO4)nc3c(c2=O)SCC3)cc1
inactive: growth inhibition [1] -15.7% | growth inhibition [2] -12.5% | viability increase [3] -2.51% | viability [4] 98.2% | viability [5] 81.2% | RAM network inhibition [6] 8.27%

CC(c1ccco1)N(C(=O)COc1ccc(Cl)cc1Cl)c1ccccn1 (centres undefined)
73.3%: viability [9, 13]
inactive: viability [7] 71.6% | viability [8] 76.4% | differential viability (reversal) ([9]; H69AR cells + 2 uM doxorubicin) 3.06% | inhibition [10] -6.71% | inhibition [11] -10.3% | growth inhibition [1] -10.9% | growth inhibition [2] -10.3% | viability increase [3] -4.89% | viability [5] 65.6% | inhibition [12] 2.06% | RAM network inhibition [6] 7.28%
76.4%: viability [9, 14]

CC(C)c1ccc(-c2nc(N3CCCCC3)[nH]c(=O)c2C#N)cc1
87.5%: viability [9, 13]
88.3%: viability [9, 14]
inactive: viability [7] 83.3% | viability [8] 88.3% | differential viability (reversal) ([9]; H69AR cells + 2 uM doxorubicin) 0.79% | inhibition [10] 0.92% | inhibition [11] -3.49% | growth inhibition [1] -17.7% | growth inhibition [2] 3.37% | viability increase [3] -2.54% | viability [4] 102% | inhibition [12] 2.5% | RAM network inhibition [6] 8.32%
